Screening results from PubChem.
SMN2 splice up: increases expression of the SMN2 splice variant. HEK293 SMN2-luciferase splicing reporter, luminescence, 30-36 h. Potency, µM (series often up to 46.1 µM), without a hit: at the highest dose activity change, positive = activation, hits mostly activators. 210,000 tested, 2.8% active; further: % of control where 0% means no effect; nearly all actives have a fitted effect of over 55% in size
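HEK293 cells carry an SMN2 minigene-luciferase reporter in which exon 7 inclusion puts luciferase in frame. Cells were seeded at 2000 cells/well, attached for 10-12 hours, then exposed to compounds for 30-36 hours at 37C before ONE-Glo luminescence.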
FLuc modulator: inhibits or activates purified firefly luciferase, miR-21 counter-screen | purified FLuc, Km substrates, luminescence inhibition | Potency, µM (highest dose often 57.5 µM), without a hit: at the top dose activity change, negative = inhibition, most hits filed as inhibitors | P08659 | 360,000 tested, 6.9% active;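 further: plate controls were vehicle for no effect and reference inhibitor for full effect; nearly all actives have a fitted effect of over 55% in size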
Target sequence (P08659 whole entry, looked up): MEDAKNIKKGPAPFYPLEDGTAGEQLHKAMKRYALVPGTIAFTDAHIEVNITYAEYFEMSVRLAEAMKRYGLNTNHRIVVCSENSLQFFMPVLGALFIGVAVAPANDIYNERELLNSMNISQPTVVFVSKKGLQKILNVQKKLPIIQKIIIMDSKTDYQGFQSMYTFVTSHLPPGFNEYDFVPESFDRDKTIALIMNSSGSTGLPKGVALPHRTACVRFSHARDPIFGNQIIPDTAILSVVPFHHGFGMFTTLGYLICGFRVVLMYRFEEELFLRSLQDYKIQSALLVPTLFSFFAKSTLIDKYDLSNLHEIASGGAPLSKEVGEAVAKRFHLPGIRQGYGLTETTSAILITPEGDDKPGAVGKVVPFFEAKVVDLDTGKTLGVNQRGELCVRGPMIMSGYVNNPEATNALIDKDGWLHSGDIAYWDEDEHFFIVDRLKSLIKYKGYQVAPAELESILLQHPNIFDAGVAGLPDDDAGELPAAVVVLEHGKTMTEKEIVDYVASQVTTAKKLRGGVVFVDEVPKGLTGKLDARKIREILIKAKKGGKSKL
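Purified P. pyralis luciferase (10nM final) with 10uM D-luciferin and 10uM ATP (Km levels) in 50mM Tris acetate pH 7.5, 10mM Mg acetate, 0.01% Tween-20, 0.05% BSA; qHTS 6-point titration, ~60 µM downward; luminescence read.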
Rab9 prom act: Rab9 promoter activation; Huh7 Rab9 promoter-luciferase reporter, luminescence, 24 h; Potency, µM (doses to about 9.22 µM), without a hit: top-dose activation, negative = inhibition, usual class: activators; 320,000 tested, 2.8% active; further: % of control where 0% means no effect; nearly all actives have a fitted effect of over 60% in size
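Rab9 promoter-driven luciferase in stably transfected Huh7 cells; 1500 cells/well rested 2 h, exposed to compound in DMSO for 24 h at 37 °C, 5% CO2. Luminescence read 10 min after adding luciferase reagent at ambient temperature.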
ELG1 DNA repair: blocks ELG1-dependent DNA repair in HEK293T cells. Potency, µM (top dose mostly 46.1 µM), inactives show at the top dose activity change, negative = inhibition, usual class: inhibitors. AID 504467. HEK293T ELG1-luciferase reporter, luminescence, 16 h; DNA damage induced by 5-fluorouridine. 330,000 tested, 2.3% active; further: on the % scale 0 is the no-effect control and ±100 the full control effect; nearly all actives have a fitted effect of over 55% in size
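Overnight (16 hr) co-exposure of 2,000 cells/well to 5-fluorouridine and compound at 37 °C preceded detection. Luciferase was quantified via ONE-Glo luminescence; loss of signal denotes inhibition.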
ELG1 genotox: induces genotoxicity in HEK293T cells with luciferase-tagged ELG1. HEK293T ELG1-luciferase reporter, luminescence, 16 h. Potency, µM (top dose mostly 46 µM), without a hit: at the highest dose activity change, positive = activation, usual class: activators. 330,000 tested, 1.3% active; further: % of control where 0% means no effect; nearly all actives have a fitted effect of over 60% in size
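Luminescence read-out: rising ELG1-luciferase signal, reflecting elevated ELG1 protein under genetic stress, flags genotoxic compounds. Cells were treated for 16 hr at 37 °C before ONE-Glo detection.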
NPC1 promoter act: NPC1 promoter activation; Huh7 NPC1 promoter luciferase reporter, 24 h; Potency, µM (highest dose often 9.22 µM), for inactives: at the top dose activation, hits mostly activators; 320,000 tested, 2.4% active; AID 485313; further: % of control where 0% means no effect; nearly all actives have a fitted effect of over 60% in size
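Luminescence read-out of NPC1 promoter-driven luciferase in stably transfected Huh7 cells; compounds delivered in DMSO and left 24 h at 37C, 5% CO2, qHTS titration format.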
An asterisk follows results filed as active; ? = inconclusive; · = no result shown; [ ] = remark or other dose. Most compounds without a hit are left out; they make up all but 9.2% or so of the library. The call rests on the fitted dose curve; in most records, active means well fitted curve in the direction sought with a large enough effect; inconclusive means small, poorly fitted or top-dose-only effect, or another doubt; inactive means no such curve, though single readings can be large; an effect the other way counts as inactive or inconclusive. Potency means the concentration at half of the fitted maximal effect.

SMILES	SMN2 splice up	FLuc modulator	Rab9 prom act	ELG1 DNA repair	ELG1 genotox	NPC1 promoter act
O=C(N/N=C\c1cccnc1)c1ccc(Br)s1	·	9.5µM*	18%	?	10%	22%
CC(C)Cc1ccc(/C=C/C(=O)N2CCCCC2)cc1	11µM*	7.6µM*	0.89µM*	?	14%	2.5µM*
COCCNc1cc(C)nc2cc(-c3ccc(C)cc3)nn12	-2%	6µM*	?	13%	?	?
CCOC(=O)c1cccc(NC(=O)N2CC(CC)Sc3ccccc32)c1 (stereo not drawn)	·	0%	·	·	·	·
CC(C)(C)OC(=O)NCCCC[C@H](NC(=O)c1nc[nH]c1C(=O)NC1CCN(C(=O)OC(C)(C)C)CC1)C(=O)OC(C)(C)C	·	0%	-5%	16µM*	-16%	-12%
O=C(Nc1ccccc1)Nc1nccs1	?	24µM*	25%	?	-1%	16%
CC(=O)c1c(C)[nH]c(C(=O)OCCCCN2C(=O)c3ccccc3C2=O)c1C	-48%	1%	-28%	6.5µM*	-7%	-31%
CNS(=O)(=O)c1ccc2c3c(cccc13)C(=O)N2C	·	0%	3%	?	18%	-4%
CN(Cc1ccon1)Cc1cn(C)nc1-c1cccc(Cl)c1	·	5.4µM*	?	?	?	?
CCc1ccc(C(=O)Nc2ccc3c(c2)n(C)c(=O)n3C)cc1	·	15µM*	?	?	18µM*	-4%
O=C(CN1CCN(c2ccccc2F)CC1)NC(=O)NC1CCCCC1	·	·	·	-1%	-2%	·
Cc1ccc(SCC(=O)N=C2NC(=O)CS2)cc1	·	15µM*	3%	3%	1%	-15%
COc1ccc(-c2cc3c(=O)n(CC(=O)NCCCN4CCN(Cc5ccccc5)CC4)ncn3n2)cc1	·	1.5µM*	?	?	?	?
Cc1csc(=N)n1-c1ccc(Cl)cc1	-5%	9.5µM*	3.5µM*	?	?	?
CCC(=O)NC(c1cc(Cl)c2cccnc2c1O)C(C)C (stereo not drawn)	·	1%	-30%	8.2µM*	11%	-34%
Cc1ccc(-c2nnc(Cc3ccc([N+](=O)[O-])cc3)o2)cc1	·	-2%	2.2µM*	?	?	?
COc1ccc(NS(=O)(=O)c2ccc(NS(=O)(=O)c3cccs3)cc2)cc1	·	1%	-8%	-5%	-1%	-1%
CCCc1nc2ccc(NC(=O)c3ccco3)cc2c(=O)n1Cc1ccc(Cl)cc1	-8%	-16%	9%	?	-7%	7%
CC1N(C(=O)N2CCOCC2)CCN1S(=O)(=O)c1cccc(C(F)(F)F)c1 (stereo not drawn)	·	0%	0%	4%	-2%	-4%
CCOC(=O)c1c(NC(=O)c2ccco2)sc(C(=O)N2CCCC2)c1C	24%	-1%	-1%	?	-6%	2%
COc1cccc2cc(C(=O)c3ccccc3)oc12	?	9.5µM*	3.5µM*	?	?	?
COc1ccc(CN(C)C(=O)c2cnc(C)cn2)c(OC)c1OC	·	5%	-3%	-2%	2%	-2%
CC(C(=O)O)C1CCC2C3CC=C4CC(O)CC[C@@]4(C)C3CC[C@]12C (stereo partly drawn)	-6%	·	·	·	·	·
COc1ccc(CN(C(=O)CSc2nnc(-c3c[nH]c4ccccc34)o2)c2ccc(F)cc2)cc1OC	-94%	?	-1%	5.2µM*	-11%	0%
COC(=O)c1sc(NC(=O)c2oc3ccccc3c2C)nc1C	7.1µM*	?	?	?	2.3µM*	?
SMILES	SMN2 splice up	FLuc modulator	Rab9 prom act	ELG1 DNA repair	ELG1 genotox	NPC1 promoter act
COc1cc(NC(=O)CN2C(=O)COc3ccc(S(=O)(=O)NC4CCCC4)cc32)cc(OC)c1	·	6%	·	·	·	·
Cc1cc(C)c2oc(-c3cccc(NC(=O)c4ccco4)c3)nc2c1	5%	2.7µM*	·	·	·	·
COc1cc(OC)c(NC(=O)C2=C(C)C(=O)OC23CCCCC3)cc1Cl	-6%	2%	·	·	·	·
CCOc1ccccc1-c1noc(CSc2nnc(-c3ccccc3)n2-c2cccc(C)c2)n1	4%	0%	·	·	·	·
CNC(=O)c1ccccc1NC(=O)c1cccc(S(=O)(=O)N2CCCCC2)c1	·	0%	-7%	?	-7%	-3%
Cc1ccc(C(=O)N/N=C\c2ccncc2)s1	·	?	22%	?	?	21%
COc1ccc(C)cc1NC(=O)Cn1c(=O)nc(-c2ccccc2F)c2cc(Cl)ccc21	·	-9%	·	·	·	·
COC(=O)c1c(C)[nH]c(C(C)=O)c1C	-24%	8%	-1%	9%	0%	-1%
COC(=O)COc1ccc2c(-c3ccc(OC)cc3)cc(=O)oc2c1	-10%	?	-3%	0%	1%	-1%
CN1CCN(C(=O)c2c(NC(=O)c3ccco3)sc3c2CCC(C(C)(C)C)C3)CC1 (stereo not drawn)	-16%	-6%	5%	3%	0%	2%
Nc1c(C(=O)Nc2ccc(Cl)c(C(=O)O)c2)sc2nc3c(cc12)CCCC3	·	2.7µM*	?	?	16%	?
N#Cc1cccn1-c1nccc(-c2cccs2)n1	22%	?	?	?	11%	15%
CC(C)C(c1nnnn1C(C)(C)C)N1CCC(Cc2ccccc2)CC1 (stereo not drawn)	-49%	-7%	-5%	?	-3%	-5%
Cc1ccc(/C=C/c2nc3ccccc3[nH]2)o1	4µM*	0.85µM*	0.45µM*	?	?	0.71µM*
CCc1ccc2c(CN(C)Cc3ccccc3OC)cc(=O)oc2c1	·	17µM*	0%	?	14%	0%
COc1ccc(NC(=O)c2oc3ccccc3c2NC(=O)c2cc3ccccc3o2)cc1	-5%	?	·	·	·	·
COc1cccc(/C=N/NC(=O)CSc2nnc(C)n2-c2ccccc2)c1O	-25%	17µM*	-3%	-15%	-4%	-9%
COc1ccc(-c2ccc3c(N)c(C(=O)Nc4cc(F)ccc4C)sc3n2)cc1	-3%	?	·	·	·	·
O=C(Oc1ccc2ccccc2c1)c1ccccc1	-12%	2.4µM*	-2%	?	?	0%
COc1cc(Cl)c(S(=O)(=O)N2CCN(c3c(C)cccc3C)CC2)cc1Cl	1%	7%	·	·	·	·
Cn1c2ccccc2c(=O)c2ccc(C#Cc3ccccn3)cc21	·	-17%	22%	?	15%	16%
Cc1cc(N2CCN(C)CC2)nc2ccc(NC(=S)N3CCN(c4ccc(F)cc4)CC3)cc12	-22%	0%	-10%	-14%	-3%	-8%
COCCCN1C(=O)c2ccc(C(=O)Nc3ccc(OC)cc3)cc2C1=O	1%	8.5µM*	17%	1%	8%	-5%
